Source: ChEMBL document CHEMBL3988442, “University of Dundee, Small-Polar-MMV Screening Library” (2021)
For some assays here: Potency and affinity values are given separately.

Legend:
Design in all cases: scale not given: direction of the effect not stated beside the values
[1] = molecular target: Protein translocase subunit SecA (Escherichia coli (strain K12)) (UniProt P10408); assay: Assay to Identify E. coli SecA ATPase Inhibitors; assay type: functional; conditions: 30 µM
[2] = molecular target: T1, Ubiquitin-activating enzyme e1, putative (Leishmania donovani (strain BPK282A1)) (UniProt E9BSI1); assay: Leishmania donovani Ubiquitin Activating Enzyme (LdE1); assay type: functional; conditions: 30 µM
T1 sequence (whole entry): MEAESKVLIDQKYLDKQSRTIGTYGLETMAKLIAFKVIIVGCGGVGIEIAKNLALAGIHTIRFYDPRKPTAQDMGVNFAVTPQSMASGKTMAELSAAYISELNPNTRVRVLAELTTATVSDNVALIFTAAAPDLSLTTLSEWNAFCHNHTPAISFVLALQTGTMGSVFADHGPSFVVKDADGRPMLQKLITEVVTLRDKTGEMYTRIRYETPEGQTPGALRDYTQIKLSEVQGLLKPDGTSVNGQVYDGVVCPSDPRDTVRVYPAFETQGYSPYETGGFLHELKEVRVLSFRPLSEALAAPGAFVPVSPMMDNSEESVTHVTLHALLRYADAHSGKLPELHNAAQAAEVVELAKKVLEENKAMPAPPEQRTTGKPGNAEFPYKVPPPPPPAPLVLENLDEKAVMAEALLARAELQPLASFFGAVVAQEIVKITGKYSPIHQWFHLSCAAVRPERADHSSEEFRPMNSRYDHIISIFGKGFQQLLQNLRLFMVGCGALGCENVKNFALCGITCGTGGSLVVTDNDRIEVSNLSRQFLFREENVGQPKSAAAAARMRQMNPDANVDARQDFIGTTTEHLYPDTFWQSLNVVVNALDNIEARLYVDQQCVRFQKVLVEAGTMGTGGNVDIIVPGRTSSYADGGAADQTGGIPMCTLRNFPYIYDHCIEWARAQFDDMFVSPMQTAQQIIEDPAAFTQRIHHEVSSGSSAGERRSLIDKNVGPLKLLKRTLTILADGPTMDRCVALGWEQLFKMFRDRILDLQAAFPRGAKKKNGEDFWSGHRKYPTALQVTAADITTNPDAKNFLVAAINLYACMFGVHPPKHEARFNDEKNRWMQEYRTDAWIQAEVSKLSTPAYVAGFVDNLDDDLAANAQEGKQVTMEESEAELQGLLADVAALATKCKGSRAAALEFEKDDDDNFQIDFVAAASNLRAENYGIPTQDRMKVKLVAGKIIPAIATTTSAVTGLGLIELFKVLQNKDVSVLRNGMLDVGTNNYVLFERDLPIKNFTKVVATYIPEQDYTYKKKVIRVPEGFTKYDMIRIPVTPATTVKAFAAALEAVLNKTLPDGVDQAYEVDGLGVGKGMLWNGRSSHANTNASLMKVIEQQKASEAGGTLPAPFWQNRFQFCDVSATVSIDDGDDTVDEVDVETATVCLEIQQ

[3] = molecular target: AMP-activated protein kinase, AMPK (Homo sapiens) (UniProt P54646+O43741+P54619+Q9UGJ0+Q9Y478+Q13131+Q9UGI9); assay: AMP-dependent Kinase enzyme assay. An in vitro enzyme assay that detects ADP turnover that is directly proportional to AMPK activity. This uses naive AMPK that is activated during the assay with MK-8722; assay type: functional; conditions: 30 µM
[4] = molecular target: Sialic acid-binding Ig-like lectin 9 (Homo sapiens) (UniProt Q9Y336); assay: Hs-Siglec9 ALPHAscreen SOP 20170721; conditions: 10 µM
Chain of Sialic acid-binding Ig-like lectin 9 (Homo sapiens) (Q9Y336 whole entry): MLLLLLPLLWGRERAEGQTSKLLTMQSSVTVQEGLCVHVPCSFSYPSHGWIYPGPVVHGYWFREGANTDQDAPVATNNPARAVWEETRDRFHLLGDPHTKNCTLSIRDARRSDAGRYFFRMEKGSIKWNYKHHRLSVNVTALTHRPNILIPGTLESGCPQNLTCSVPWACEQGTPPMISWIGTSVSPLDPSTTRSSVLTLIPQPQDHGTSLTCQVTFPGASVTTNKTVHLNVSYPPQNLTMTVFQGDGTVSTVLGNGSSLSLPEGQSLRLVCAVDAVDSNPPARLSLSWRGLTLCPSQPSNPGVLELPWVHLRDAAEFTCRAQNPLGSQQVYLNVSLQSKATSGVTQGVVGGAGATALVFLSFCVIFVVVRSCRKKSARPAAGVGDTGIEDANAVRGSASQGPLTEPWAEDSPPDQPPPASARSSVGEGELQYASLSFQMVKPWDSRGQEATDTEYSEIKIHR

Trypanosoma cruzi = assay: Trypanosoma cruzi phosphomannomutase and mannose-1-phosphate guanylyltransferase assay; assay type: functional; conditions: 10 µM
[5] = molecular target: T2, Arginase-2, mitochondrial (Homo sapiens) (UniProt P78540); assay: in vitro enzyme assay to detect the production of urea directly proportional to the activity of Arginase II; assay type: functional; conditions: 33.3 µM; further: in the data most compounds retested in dose-response had high values
T2 sequence (whole entry): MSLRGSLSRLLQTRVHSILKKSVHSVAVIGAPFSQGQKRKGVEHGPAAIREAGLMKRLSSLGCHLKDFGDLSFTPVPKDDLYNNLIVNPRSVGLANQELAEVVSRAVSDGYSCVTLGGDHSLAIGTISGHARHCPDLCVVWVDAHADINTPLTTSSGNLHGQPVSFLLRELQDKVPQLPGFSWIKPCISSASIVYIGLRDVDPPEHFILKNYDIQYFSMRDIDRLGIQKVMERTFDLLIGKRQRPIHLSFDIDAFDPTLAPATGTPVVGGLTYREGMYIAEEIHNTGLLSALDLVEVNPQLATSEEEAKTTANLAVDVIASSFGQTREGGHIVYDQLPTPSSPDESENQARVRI

[6] = molecular target: T3, Proteasome subunit beta (Trypanosoma cruzi) (UniProt O96673); assay: Trypanosoma cruzi proteasome chymotrypsin-like activity (TcProtChymo) assay.; further: in the data most compounds retested in dose-response had high values; assay type: functional; conditions: 9.37 µM
T3 sequence (whole entry): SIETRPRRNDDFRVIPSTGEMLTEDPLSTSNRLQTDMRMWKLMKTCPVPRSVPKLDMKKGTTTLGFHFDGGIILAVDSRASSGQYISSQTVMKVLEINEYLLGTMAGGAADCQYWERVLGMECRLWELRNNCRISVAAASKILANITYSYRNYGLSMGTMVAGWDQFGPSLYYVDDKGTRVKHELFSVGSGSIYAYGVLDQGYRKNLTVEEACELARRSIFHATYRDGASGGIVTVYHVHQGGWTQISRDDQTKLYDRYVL

Homo sapiens = organism: Homo sapiens; assay: To identify inhibition of the IFN signalling (Jak-Stat) pathway via expression of an eGFP reporter gene under the control of an IFN-stimulated response element (ISRE) containing MxA promoter.; assay type: functional; conditions: 30 µM
[7] = molecular target: T4, Tyrosyl-tRNA synthetase, putative (Trypanosoma cruzi (strain CL Brener)) (UniProt Q4DSP6); assay: Trypanosoma cruzi tyrosyl tRNA synthetase (TcYRS) _High Tyrosine SOP; assay type: functional; conditions: 30 µM; further: in the data most compounds retested in dose-response had high values
T4 sequence (whole entry): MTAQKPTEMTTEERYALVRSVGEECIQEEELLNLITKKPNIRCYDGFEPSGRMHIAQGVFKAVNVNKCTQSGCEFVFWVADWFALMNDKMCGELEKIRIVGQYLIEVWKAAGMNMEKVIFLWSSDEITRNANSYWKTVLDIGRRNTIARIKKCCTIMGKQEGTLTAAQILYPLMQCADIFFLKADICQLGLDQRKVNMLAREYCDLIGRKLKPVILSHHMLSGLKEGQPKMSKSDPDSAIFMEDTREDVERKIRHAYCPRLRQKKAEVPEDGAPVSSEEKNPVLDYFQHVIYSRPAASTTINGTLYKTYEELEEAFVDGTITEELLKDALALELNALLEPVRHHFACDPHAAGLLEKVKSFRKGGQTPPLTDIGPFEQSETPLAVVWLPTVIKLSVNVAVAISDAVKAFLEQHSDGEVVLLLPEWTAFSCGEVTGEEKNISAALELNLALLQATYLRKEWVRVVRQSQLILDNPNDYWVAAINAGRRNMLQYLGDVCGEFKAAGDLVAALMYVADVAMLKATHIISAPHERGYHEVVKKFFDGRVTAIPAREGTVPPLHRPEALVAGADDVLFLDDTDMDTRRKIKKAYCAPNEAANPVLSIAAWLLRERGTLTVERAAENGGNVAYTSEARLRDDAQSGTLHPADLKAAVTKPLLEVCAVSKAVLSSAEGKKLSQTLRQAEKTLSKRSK

[8] = molecular target: T4, Tyrosyl-tRNA synthetase, putative (Trypanosoma cruzi (strain CL Brener)); assay: Trypanosoma cruzi tyrosyl tRNA synthetase (TcYRS) SOP; assay type: functional; conditions: 30 µM
[9] = molecular target: Chromo domain-containing protein 1 (Saccharomyces cerevisiae (strain ATCC 204508 / S288c) (Baker's yeast)) (UniProt P32657); assay: ScCHD-1 Enzyme Inhibition Assay; assay type: functional; conditions: 30 µM; further: in the data most compounds retested in dose-response had high values
Chain of Chromo domain-containing protein 1 (Saccharomyces cerevisiae (strain ATCC 204508 / S288c) (Baker's yeast)) (P32657 whole entry, the tested form may be a part): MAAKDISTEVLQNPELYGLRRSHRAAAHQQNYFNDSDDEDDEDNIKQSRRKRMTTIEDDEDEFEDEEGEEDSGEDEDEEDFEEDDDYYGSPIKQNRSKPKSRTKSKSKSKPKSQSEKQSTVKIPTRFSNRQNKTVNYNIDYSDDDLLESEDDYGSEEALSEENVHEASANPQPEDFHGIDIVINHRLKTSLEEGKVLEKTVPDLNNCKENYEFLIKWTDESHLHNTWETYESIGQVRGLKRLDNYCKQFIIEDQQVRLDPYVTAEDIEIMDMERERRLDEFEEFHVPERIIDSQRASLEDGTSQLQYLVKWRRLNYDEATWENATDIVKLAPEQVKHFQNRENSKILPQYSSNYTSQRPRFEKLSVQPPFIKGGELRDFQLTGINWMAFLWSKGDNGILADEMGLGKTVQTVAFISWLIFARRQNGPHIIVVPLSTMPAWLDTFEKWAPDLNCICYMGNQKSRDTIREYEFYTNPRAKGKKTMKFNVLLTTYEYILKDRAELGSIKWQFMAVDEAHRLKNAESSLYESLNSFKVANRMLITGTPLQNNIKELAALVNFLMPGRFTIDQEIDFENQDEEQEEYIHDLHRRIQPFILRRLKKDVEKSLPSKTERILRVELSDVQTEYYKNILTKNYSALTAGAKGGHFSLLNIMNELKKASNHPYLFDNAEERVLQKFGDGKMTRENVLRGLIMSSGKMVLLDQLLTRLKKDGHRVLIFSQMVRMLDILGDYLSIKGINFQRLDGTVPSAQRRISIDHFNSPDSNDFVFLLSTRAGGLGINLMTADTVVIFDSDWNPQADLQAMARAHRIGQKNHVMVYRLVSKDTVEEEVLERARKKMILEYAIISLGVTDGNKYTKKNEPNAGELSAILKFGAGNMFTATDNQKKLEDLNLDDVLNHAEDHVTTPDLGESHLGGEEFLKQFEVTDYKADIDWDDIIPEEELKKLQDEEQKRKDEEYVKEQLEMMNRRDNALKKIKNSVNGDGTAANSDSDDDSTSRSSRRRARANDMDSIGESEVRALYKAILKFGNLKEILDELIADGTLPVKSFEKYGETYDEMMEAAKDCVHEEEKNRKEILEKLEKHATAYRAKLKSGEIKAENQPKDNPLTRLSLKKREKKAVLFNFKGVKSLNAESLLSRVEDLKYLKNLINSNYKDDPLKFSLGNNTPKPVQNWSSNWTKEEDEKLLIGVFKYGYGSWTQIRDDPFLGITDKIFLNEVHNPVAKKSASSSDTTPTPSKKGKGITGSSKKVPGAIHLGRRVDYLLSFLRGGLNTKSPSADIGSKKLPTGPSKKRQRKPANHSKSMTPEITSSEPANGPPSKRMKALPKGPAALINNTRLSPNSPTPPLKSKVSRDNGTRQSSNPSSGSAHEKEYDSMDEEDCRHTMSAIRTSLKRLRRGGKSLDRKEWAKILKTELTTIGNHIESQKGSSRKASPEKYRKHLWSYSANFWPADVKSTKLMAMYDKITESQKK

Chain of Protein translocase subunit SecA (Escherichia coli (strain K12)) (P10408 whole entry): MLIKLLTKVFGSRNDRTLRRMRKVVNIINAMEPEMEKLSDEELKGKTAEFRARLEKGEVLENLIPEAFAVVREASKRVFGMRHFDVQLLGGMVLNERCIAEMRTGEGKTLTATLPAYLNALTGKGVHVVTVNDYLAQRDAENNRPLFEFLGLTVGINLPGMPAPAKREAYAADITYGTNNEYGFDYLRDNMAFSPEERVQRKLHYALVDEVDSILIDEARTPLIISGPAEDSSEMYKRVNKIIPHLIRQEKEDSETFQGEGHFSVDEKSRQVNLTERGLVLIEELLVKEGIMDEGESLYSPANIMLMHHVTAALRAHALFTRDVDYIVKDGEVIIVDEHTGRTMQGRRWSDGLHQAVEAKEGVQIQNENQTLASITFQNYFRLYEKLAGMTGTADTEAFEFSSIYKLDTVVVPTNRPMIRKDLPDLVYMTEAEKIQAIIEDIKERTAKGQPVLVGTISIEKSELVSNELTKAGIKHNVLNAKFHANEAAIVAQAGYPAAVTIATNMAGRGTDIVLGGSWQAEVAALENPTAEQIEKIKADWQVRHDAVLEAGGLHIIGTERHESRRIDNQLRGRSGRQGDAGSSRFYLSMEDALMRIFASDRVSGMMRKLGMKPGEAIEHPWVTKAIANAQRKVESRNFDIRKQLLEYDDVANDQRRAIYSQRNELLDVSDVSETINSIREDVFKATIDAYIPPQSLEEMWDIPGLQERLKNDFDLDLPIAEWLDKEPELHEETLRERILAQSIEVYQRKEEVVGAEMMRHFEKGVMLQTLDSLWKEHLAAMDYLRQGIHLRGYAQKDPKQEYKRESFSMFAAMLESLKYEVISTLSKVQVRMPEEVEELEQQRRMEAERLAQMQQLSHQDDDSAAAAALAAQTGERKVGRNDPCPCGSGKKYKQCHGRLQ

Structure (SMILES) | Percent Effect [1] [%] | Percent Effect [2] [%] | Percent Effect [3] [%] | Percent Effect [4] [%] | Percent Effect (Trypanosoma cruzi) [%] | Percent Effect [5] [%] | Percent Effect [6] [%] | Percent Effect (Homo sapiens) [%] | Percent Effect [7] [%] | Percent Effect [8] [%] | Percent Effect [9] [%]
CCCNC(=O)c1cc2c(nc1O)CCC(C)C2 (stereo not given) | -3.98 | 14.7 | 2.01 | -2.15 | 5.5 | -13.9 | 9.06 | -2.51 | 6.35 | 10.3 | -8.5
CCc1noc(C2CCN(C(=O)CCn3nc(C)cc3C)CC2)n1 | -4.24 | 18.2 | 0.146 | 12.9 | 8.55 | -5.52 | 14.8 | -6.48 | 8.6 | 16.1 | -7.88
Cc1nn(C)c(N(C)C)c1CNCC(O)COc1ccc(F)cc1 (stereo not given) | -3.9 | 2.74 | -7.44 | -8.06 | -1.57 | 0.909 | 12.2 | -14.5 | 4.3 | 12.5 | -3.3
Cc1nn(C)c(N2CCOCC2)c1CNC1CCN(C(C)(C)C)CC1 | -2.55 | 20.2 | -9.63 | -2.51 | -1.42 | -0.38 | 13.5 | 10.5 | 5.42 | 16.5 | -4.24
COCCN(C)C(=O)Cn1cccc(OC)c1=O | -0.736 | 5.48 | -9.15 | 4.8 | -8.53 | 3.99 | 18.4 | 4.06 | -3.12 | -1.24 | -2.41
CN1CCC(C(=O)NCc2nncn2-c2ccccc2)CC1=O (stereo not given) | -2.63 | 5.41 | -5.14 | 5.74 | -3.87 | -2 | 0 | 13.5 | 4.43 | 1.24 | -2.07
CN1CCN(C(CNC(=O)CCn2cccn2)c2cccs2)CC1 (stereo not given) | 1.81 | -2.67 | -4.22 | 0.224 | -3.6 | 4.17 | 6.63 | 5.37 | 2.73 | 3.7 | 2.11
Cn1cnc2c1CCN(CCCOc1ccc(C#N)cc1)C2 | -7.51 | 2.53 | -0.357 | -0.18 | -2.93 | -1.14 | 5.98 | 20.4 | -0.493 | -1.27 | -3.4
CNC(=O)[C@H]1C[C@H]2OCC[C@H]2N(Cc2ccc(C)o2)C1 | -0.274 | 7.79 | 4.6 | 0.238 | -6.02 | -4.52 | 9.57 | 7.69 | 1.06 | 8.97 | -6.31
CCS(=O)(=O)N1C[C@H]2CN(Cc3cccnc3)C(=O)[C@H]2C1 | -1.39 | 2.7 | 0.503 | 1.84 | -6.25 | 0 | 10.9 | 19.2 | 4.95 | 6.1 | 1.54
